Experiment [1] concerns the target Lysosomal acid glucosylceramidase (Homo sapiens) (UniProt P04062). Put plainly: Glucocerebrosidase-p2 (AID 348; in the data active means potency below about 10 µM; further: potency means the concentration at half of the fitted maximal effect). The conditions noted are these: purified GBA, blue fluorogenic substrate, 40 min. The gist of the method: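 Compounds titrated from 0.6 nM upwards against 0.2 nM enzyme in pH 5.9 citric acid/KH2PO4, taurocholate, tween-20; blue fluorogenic substrate 80 uM, 40 min room temperature, stopped and read Ex 365/Em 440 for AC50.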

The nature of experiment [2]: AP1 Signaling Pathway (AID 357; active means well fitted curve in either direction with a large enough effect, not every such curve was filed as active;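 further: ME-180 reporter cells stimulated with EGF at its EC50 level; on the % scale 0 is the no-effect control and ±100 the full control effect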). The conditions noted are these: ME-180 AP-1-bla reporter, EGF-induced, beta-lactamase ratio, 5 h; at 7.69 µM (top of the series) unless noted. The gist of the method: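 A ratiometric CCF4 readout (405 nm excitation; 460 and 530 nm emission) quantified AP-1-driven beta-lactamase in ME-180 cells after 5 h with compound and EC50 EGF; AC50 values were derived for activators and inhibitors.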

For experiment [3], the target named is Cytochrome P450 1A2 (Homo sapiens) (UniProt P05177). Put plainly: p450-cyp1a2 (AID 410). Further: potency means the concentration at half of the fitted maximal effect.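 On activity change, negative = inhibition: -100% = full effect of reference inhibitor.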 The note with it: recombinant CYP1A2, luciferin-ME demethylation, luminescence; series mostly up to 57 µM. The gist of the method:
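Luminescent readout of luciferin formed from Luciferin-ME by human CYP1A2; data normalized against complete inhibition by 57 uM furafylline. Enzyme 20nM, substrate 100uM at Km, 100mM KPO4 buffer, 60 min reaction at room temperature.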

The nature of experiment [4]: Stat Signaling Pathway (AID 446; active means well fitted curve in either direction with a large enough effect, not every such curve was filed as active;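 further: ME-180 cervical cancer cells given 40 pM IL-6 alongside compound; SIE-controlled beta-lactamase reporter measured as 460/530 nm FRET emission ratio; on the % scale 0 is the no-effect control and ±100 the full control effect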). The note with it: ME-180 SIE beta-lactamase reporter, IL-6 stimulated, 5 h; at 7.69 µM (top of the series) unless noted. The gist of the method: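 Screening format detects activators and inhibitors alike: ME-180 SIE-bla cells stimulated at 40 pM IL-6 for 5 hrs with compound, then dual-emission beta-lactamase read at 405 nm excitation.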

In experiment [5] the target is Glucocorticoid receptor (Homo sapiens) (UniProt P04150). In words: GR-EFC Redistribution (AID 451). Further: potency means the concentration at half of the fitted maximal effect. The conditions noted are these: CHO-K1 GR-EFC translocation, beta-gal luminescence, 2 h. The gist of the method:
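Translocation of GR-ED fusion to nuclear EA restores b-gal, read by luminescence after 1 h room-temperature detection. Engineered CHO-K1 biosensor cells, 1,000/well, exposed 2 h at 37 C to titrations up to 46 uM final.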

For experiment [6], the target named is Mitogen-activated protein kinase 10 (Mus musculus) (UniProt Q61831). In words: JNK3 AlphaScreen Assay (AID 530; active means well fitted curve in either direction with a large enough effect, not every such curve was filed as active;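 further: kinase came from lysate of stimulated human HepG2 cells; signal reports phosphorylation of biotinylated GST-cJun 1-79 at Ser73 with 10 µM ATP; on the % scale 0 is the no-effect control and ±100 the full control effect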). The note with it: JNK3 lysate, c-Jun phosphorylation; series mostly up to 57.1 µM. The gist of the method:
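Compound titrations were preincubated 15 minutes at room temperature with substrate, antibody and pre-activated JNK3-containing HepG2 lysate. Reactions were started with 10 uM ATP and stopped with EDTA-containing bead buffer for AlphaScreen detection.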

For experiment [7], the target named is 3',5'-cyclic-AMP phosphodiesterase 4B (Homo sapiens) (UniProt Q07343). In words: qHTS Assay for Inhibitors of PDE-IV (AID 607; active means well fitted activation curve with a large enough effect in the main read-out, with a control signal flat, not every such curve was filed as active; further: % of control where 0% means no effect). The conditions noted are these: HEK293 ACTOne CNG channel cells, membrane potential fluorescence; series mostly up to 22.9 µM. The gist of the method: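 The readout is membrane depolarisation from a cAMP-sensing CNG channel, detected with a potential dye at ex 535/em 590. Cells were HEK293-derived (endogenous PDE-IV) at 1000 cells/well, titrated up to 22.9 uM final.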
Sequence of 3',5'-cyclic-AMP phosphodiesterase 4B (Homo sapiens) (Q07343 whole entry, looked up): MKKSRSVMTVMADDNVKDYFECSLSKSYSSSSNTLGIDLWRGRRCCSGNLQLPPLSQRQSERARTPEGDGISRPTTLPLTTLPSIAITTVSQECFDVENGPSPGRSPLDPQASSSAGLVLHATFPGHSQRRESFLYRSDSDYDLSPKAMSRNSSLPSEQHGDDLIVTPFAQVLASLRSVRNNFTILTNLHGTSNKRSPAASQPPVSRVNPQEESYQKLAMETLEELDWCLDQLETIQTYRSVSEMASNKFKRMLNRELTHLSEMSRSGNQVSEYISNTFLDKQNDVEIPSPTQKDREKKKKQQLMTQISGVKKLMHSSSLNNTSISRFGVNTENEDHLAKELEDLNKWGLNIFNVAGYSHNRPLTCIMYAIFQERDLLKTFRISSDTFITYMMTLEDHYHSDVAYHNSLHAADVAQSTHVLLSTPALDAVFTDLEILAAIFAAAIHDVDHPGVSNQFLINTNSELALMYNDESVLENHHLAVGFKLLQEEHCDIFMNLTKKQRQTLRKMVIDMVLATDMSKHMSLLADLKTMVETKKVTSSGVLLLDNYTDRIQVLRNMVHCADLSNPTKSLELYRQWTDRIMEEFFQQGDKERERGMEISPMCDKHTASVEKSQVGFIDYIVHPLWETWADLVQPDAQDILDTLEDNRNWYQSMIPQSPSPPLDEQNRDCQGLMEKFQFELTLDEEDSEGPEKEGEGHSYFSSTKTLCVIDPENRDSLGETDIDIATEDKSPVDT
A general note: qHTS replaces the single test concentration by a dilution series.

For experiment [8], the target named is Cytochrome P450 3A4 (Homo sapiens) (UniProt P08684). In words: qHTS Assay for Inhibitors and Substrates of Cytochrome P450 3A4 (AID 884; active means well fitted curve in the direction sought with a large enough effect; an effect the other way counts as inactive or inconclusive; further: on the % scale 0 is the no-effect control and ±100 the full control effect; nearly all actives have a fitted effect of over 50% in size). The conditions noted are these: recombinant CYP3A4, Luciferin-PPXE luminescence; series mostly up to 57.1 µM. The gist of the method:
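20 nM human CYP3A4 with 25 uM Luciferin-PPXE (at KM) in 200 mM KPO4, preincubated 10 min with compound; NADPH regeneration started a 60 min RT reaction. Luciferin detected by luminescence, normalized to 57 uM ketoconazole as full inhibition.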

For experiment [9] the target is unchanged. Put plainly: qHTS Assay for Activators of Cytochrome P450 3A4 (AID 885; active means well fitted curve in the direction sought with a large enough effect; an effect the other way counts as inactive or inconclusive; further: nearly all actives have a fitted effect of over 65% in size; further: potency means the concentration at half of the fitted maximal effect). The conditions noted are these: recombinant CYP3A4, Luciferin-PPXE luminescence, 60 min; series mostly up to 57.1 µM. The gist of the method:
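Steps: enzyme/substrate mix dispensed; compound added, 10 min RT; NADPH regeneration solution added, 60 min RT; luciferin detection buffer stops reaction; 20 min later luminescence measured.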

For experiment [10], the target named is Cytochrome P450 2D6 (Homo sapiens) (UniProt P10635). In words: qHTS Assay for Inhibitors and Substrates of Cytochrome P450 2D6 (AID 891; active means well fitted curve in the direction sought with a large enough effect; an effect the other way counts as inactive or inconclusive; further: potency means the concentration at half of the fitted maximal effect; nearly all actives have a fitted effect of over 60% in size). The note with it: recombinant CYP2D6, luciferin-ME EGE luminescence; series mostly up to 57.1 µM. The gist of the method:
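Human CYP2D6 (5 nM) with 30 uM Luciferin-ME EGE (at Km) in 100 mM KPO4, compound preincubated 10 min, then NADPH regeneration system for 60 min at room temperature. Luciferin read by luminescence; normalized to 1.43 uM quinidine.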

The nature of experiment [11]: qHTS Assay for Lipid Storage Modulators (AID 1519). The note with it: Drosophila S3 cells, BODIPY lipid droplet/cell ratio, laser cytometry, cells loaded with oleic acid; for activity change, negative = inhibition: at 57.5 µM (top of the series). The gist of the method:
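Cells seeded at 5,000 per well were treated with compounds over a concentration series and loaded with oleic acid (400 uM, as added). Lipid droplet fluorescence (488 nm excitation, 500-530 nm channel) was read by laser-scanning cytometry and normalized to 20 uM Triacsin C.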

A short description of experiment [12]: Primary qHTS for small molecule stabilizers of the endoplasmic reticulum resident proteome: Secreted ER Calcium Modulated Protein (SERCaMP) assay (AID 1508630; active means well fitted curve in the direction sought with a large enough effect; an effect the other way counts as inactive or inconclusive; further: on the % scale 0 is the no-effect control and ±100 the full control effect). The note with it: SH-SY5Y GLuc-SERCaMP (Gaussia luciferase released on ER calcium loss) secretion, thapsigargin, luminescence; series mostly up to 38.4 µM. The gist of the method: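 GLuc-SERCaMP-expressing SH-SY5Y cells, pretreated 16 h with compound, are challenged with thapsigargin to empty ER calcium stores; after 4 h, coelenterazine is added directly to the medium and luminescence is imaged.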

Experiment [13] can be described thus: qHTS Assay for Identification of Small Molecule Agonists for Hypoxia Response Element Signaling Pathway (AID 914; active means well fitted activation curve with a large enough effect in the signal ratio, with a control signal flat, not every such curve was filed as active; the % refers to the signal ratio; further: % of control where 0% means no effect). The conditions noted are these: ME-180 (cervical carcinoma) HRE-bla reporter, beta-lactamase ratio, CoCl2, 17 h; activation: stronger effect = higher value. The gist of the method:
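Cells were plated overnight, pin-dosed with compound in a titration series, co-stimulated with EC50 CoCl2 and incubated 17 hours at 37 degrees Celsius. CCF4 substrate was then loaded, and AC50 values came from the 460nm/530nm ratio.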

The mark [14] stands for this setting: measured here: cell count channel max response.
Setting [15] is: measured here: lipid channel max response.

Inconclusive results are not listed. The source made the active and inactive calls. Unless noted, the call rests on the fitted dose curve. Where only a bound is given, the exact number is not on record here.

Sequence of Glucocorticoid receptor (Homo sapiens) (P04150 whole entry, looked up, the tested form may be a part): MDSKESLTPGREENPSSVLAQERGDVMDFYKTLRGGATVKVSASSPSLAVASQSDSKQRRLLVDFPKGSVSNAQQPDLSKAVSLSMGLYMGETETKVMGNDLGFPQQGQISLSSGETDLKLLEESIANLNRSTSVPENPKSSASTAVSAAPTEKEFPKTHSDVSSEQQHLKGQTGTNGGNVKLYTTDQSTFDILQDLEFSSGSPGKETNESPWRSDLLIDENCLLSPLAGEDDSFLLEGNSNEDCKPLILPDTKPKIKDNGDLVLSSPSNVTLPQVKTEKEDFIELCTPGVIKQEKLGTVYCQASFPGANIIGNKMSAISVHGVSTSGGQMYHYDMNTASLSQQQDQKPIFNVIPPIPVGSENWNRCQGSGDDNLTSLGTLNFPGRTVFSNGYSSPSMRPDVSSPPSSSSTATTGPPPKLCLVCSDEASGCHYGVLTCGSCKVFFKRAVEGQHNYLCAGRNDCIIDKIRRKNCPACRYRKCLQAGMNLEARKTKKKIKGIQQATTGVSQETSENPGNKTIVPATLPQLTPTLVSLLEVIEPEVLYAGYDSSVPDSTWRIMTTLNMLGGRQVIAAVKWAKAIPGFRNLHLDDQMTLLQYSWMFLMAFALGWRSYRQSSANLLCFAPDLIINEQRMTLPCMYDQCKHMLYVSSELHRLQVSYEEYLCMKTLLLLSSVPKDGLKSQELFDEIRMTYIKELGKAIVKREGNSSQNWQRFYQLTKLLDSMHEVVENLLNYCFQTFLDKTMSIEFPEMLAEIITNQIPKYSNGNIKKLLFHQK
Sequence of Cytochrome P450 1A2 (Homo sapiens) (P05177 whole entry, looked up): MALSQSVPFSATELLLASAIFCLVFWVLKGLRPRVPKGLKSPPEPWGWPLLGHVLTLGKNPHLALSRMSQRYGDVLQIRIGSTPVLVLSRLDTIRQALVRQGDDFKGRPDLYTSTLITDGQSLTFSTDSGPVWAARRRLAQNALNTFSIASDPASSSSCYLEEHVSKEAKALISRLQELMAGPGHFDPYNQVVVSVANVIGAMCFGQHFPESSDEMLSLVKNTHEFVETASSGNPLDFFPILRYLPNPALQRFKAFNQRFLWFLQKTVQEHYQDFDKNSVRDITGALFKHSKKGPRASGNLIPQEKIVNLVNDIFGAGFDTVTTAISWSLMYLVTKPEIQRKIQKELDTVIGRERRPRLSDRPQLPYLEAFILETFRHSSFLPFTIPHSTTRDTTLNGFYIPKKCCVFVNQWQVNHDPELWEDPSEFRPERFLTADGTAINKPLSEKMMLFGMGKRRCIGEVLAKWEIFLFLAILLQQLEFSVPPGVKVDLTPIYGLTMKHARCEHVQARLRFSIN
Sequence of Lysosomal acid glucosylceramidase (Homo sapiens) (P04062 whole entry, looked up): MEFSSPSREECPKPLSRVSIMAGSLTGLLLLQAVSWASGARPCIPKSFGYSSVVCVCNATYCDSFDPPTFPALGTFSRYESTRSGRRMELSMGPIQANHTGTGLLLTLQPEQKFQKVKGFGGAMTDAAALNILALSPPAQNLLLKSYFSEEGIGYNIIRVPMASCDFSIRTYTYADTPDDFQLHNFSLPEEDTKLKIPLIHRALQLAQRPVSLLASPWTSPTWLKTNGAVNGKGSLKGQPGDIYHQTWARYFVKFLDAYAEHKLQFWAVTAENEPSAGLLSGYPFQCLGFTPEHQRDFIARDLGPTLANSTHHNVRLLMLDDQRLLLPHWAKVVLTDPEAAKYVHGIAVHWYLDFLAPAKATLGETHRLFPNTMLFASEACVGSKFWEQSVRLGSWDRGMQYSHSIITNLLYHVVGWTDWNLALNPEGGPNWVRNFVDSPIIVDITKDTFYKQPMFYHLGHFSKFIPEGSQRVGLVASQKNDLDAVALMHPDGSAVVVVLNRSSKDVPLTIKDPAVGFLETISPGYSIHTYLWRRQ
Sequence of Cytochrome P450 3A4 (Homo sapiens) (P08684 whole entry, looked up): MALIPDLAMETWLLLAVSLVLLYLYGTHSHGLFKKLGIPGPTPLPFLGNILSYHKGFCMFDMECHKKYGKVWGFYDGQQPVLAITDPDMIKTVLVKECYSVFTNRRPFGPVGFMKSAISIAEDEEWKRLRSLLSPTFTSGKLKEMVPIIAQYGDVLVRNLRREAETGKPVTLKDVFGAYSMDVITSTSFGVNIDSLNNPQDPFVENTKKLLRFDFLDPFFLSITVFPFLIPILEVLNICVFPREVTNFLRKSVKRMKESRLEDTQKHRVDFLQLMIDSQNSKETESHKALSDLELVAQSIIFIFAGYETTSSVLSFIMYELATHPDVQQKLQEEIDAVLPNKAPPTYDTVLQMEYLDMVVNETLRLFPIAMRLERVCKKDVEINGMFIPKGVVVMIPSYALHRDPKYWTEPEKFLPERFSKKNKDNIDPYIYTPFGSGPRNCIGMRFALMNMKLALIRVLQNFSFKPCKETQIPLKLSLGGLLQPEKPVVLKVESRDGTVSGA
Sequence of Cytochrome P450 2D6 (Homo sapiens) (P10635 whole entry, looked up): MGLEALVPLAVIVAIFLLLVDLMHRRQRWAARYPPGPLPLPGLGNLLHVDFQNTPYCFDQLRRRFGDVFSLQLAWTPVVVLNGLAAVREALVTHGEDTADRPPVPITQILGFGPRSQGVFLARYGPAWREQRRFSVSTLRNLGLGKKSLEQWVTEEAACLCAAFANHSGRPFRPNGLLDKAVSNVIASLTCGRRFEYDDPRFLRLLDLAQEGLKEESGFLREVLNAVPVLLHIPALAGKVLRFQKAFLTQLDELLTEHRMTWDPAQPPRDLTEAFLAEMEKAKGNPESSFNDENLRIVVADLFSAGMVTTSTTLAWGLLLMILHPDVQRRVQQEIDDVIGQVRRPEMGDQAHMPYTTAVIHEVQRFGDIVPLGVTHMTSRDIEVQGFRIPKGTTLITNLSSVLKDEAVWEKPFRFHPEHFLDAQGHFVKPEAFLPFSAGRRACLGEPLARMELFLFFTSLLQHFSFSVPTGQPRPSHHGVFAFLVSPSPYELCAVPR

Turning to `O=C(c1cnccn1)N1CCC2(CC1)CN(C(c1ccccc1)c1ccccc1)C2`, the Potency in [1] is > 11.4 µM (inactive); in experiment [3], 25.1 µM (active); in experiment [5], > 46 µM (inactive); in [9], 12.6 µM (active); in experiment [10], 6.31 µM (active). In addition, the figures for the activity change, negative = inhibition in experiment [2] and in [11] were -2% (inactive) and 1.71% (inactive), respectively. The activity, negative = inhibition in [4] was -4.86% (inactive). Besides, the Potency entry in experiment [6], in experiment [7] and in experiment [8] was “inactive” each time. Besides, the max response in experiment [11] (setting [14]) came to 6.7%; in [11] (setting [15]) it was 10.5%. Besides, the outcome in [12] was inactive.

In the case of `CN1CC[C@@]2(CCCN(C(=O)c3cc(C(F)(F)F)cc(C(F)(F)F)c3)C2)C1`, the results for the Potency in [1] and in experiment [5] were > 11.4 µM (inactive) and > 46 µM (inactive), respectively. Also, the activity change, negative = inhibition in experiment [2] is -0.328% (inactive); in experiment [11], 1.24% (inactive). The Potency result in experiment [3], in experiment [6], in [7] and in experiment [9] was “inactive” in each case. Further, the activity, negative = inhibition in experiment [4] was 13.1% (inactive). Also, the values for the max response in [11] (setting [14]) and in experiment [11] (setting [15]) were -1.13% and 2.81%, respectively. Moreover, the outcome in experiment [12] was inactive.

Take `N#Cc1cccc(NC(=O)N2CCC3(CC2)CCN(C(=O)c2cccc(F)c2)CC3)c1`: the results for the Potency in experiment [1], in experiment [5] and in experiment [9] were > 11.4 µM (inactive), > 46 µM (inactive) and 7.94 µM (active), respectively. The figures for the activity change, negative = inhibition in [2] and in experiment [11] were -11.8% (inactive) and 5.01% (inactive), respectively. For the same compound, the Potency entry in [3], in experiment [6] and in experiment [7] was “inactive” in each case. Also, in experiment [4], the activity, negative = inhibition is -7.8% (inactive). The max response was 6.66% in experiment [11] (setting [14]) and 13.2% in [11] (setting [15]). The result in [12] was inactive.

`Cn1cccc1C(=O)N1CCC2(CC1)CN(c1ccccn1)C2`: the Potency in experiment [1] was > 11.4 µM (inactive); in experiment [5], > 46 µM (inactive); in [9] it was 12.6 µM (active). Moreover, the figures for the activity change, negative = inhibition in experiment [2] and in experiment [11] were 2.02% (inactive) and 5.7% (inactive), respectively. Besides, the Potency result in experiment [3], in experiment [6], in experiment [7] and in experiment [8] was “inactive” in each case. The activity, negative = inhibition in experiment [4] is -6.36% (inactive). Besides, the max response in experiment [11] (setting [14]) came to 7.05%; in [11] (setting [15]), 13.8%. Besides, the outcome in [12] was inactive.

Turning to `O=C(c1ccco1)N1CCC2(CCN(Cc3nccs3)CC2)CC1`, the Potency in [1] is > 11.4 µM (inactive); in [5] it was > 46 µM (inactive). The activity change, negative = inhibition in experiment [2] is 5.22% (inactive); in experiment [11] it was 1% (inactive). Besides, the Potency entry in experiment [3], in experiment [6], in [7] and in experiment [8] was “inactive” in each case. Further, in experiment [4], the activity, negative = inhibition was 4.68% (inactive). Also, the activation in experiment [13] was -9.81% (inactive). The figures for the max response in experiment [11] (setting [14]) and in [11] (setting [15]) were 8.57% and 12.6%, respectively. In addition, the result in experiment [12] was inactive.

Regarding `O=C(Nc1cccc(F)c1)N1CC2(CCN(C(=O)c3cc(C(F)(F)F)cc(C(F)(F)F)c3)CC2)C1`, the Potency was > 11.4 µM (inactive) in [1] and > 46 µM (inactive) in experiment [5]. Further, the activity change, negative = inhibition in experiment [2] was -25.3% (inactive); in [11], 7.3% (inactive). In addition, the Potency result in experiment [3], in experiment [6], in [7] and in experiment [9] was “inactive” throughout. For the same compound, the activity, negative = inhibition in [4] is -22% (inactive). The max response in [11] (setting [14]) was determined as 16.9%; in experiment [11] (setting [15]) it was 27.5%. Besides, the outcome in experiment [12] was inactive.

Consider `O=C(c1cc(C(F)(F)F)cc(C(F)(F)F)c1)N1CCC[C@@]2(CCN(c3ccccc3)C2)C1`, for which the figures for the Potency in experiment [1] and in [5] were > 11.4 µM (inactive) and > 46 µM (inactive), respectively. Besides, the activity change, negative = inhibition in [2] is 0.763% (inactive); in experiment [11], -3.81% (inactive). Further, the Potency entry in experiment [3], in [6], in experiment [7] and in experiment [9] was “inactive” in each case. Moreover, the activity, negative = inhibition in [4] was 2.5% (inactive). Further, the max response in experiment [11] (setting [14]) and in experiment [11] (setting [15]) was 10.6% each time. Further, the outcome in [12] was inactive.

The values above are taken from PubChem BioAssay (NCATS).
